Records with an inconclusive call do not appear. A call without a number means that no potency is given here. Active and inactive are the calls of the source. The call rests on the fitted dose curve; in most records, active means well fitted curve in the direction sought with a large enough effect in the repeat runs; inconclusive means weak or mixed curves; inactive means no such curve, though single readings can be large; an effect the other way counts as inactive or inconclusive.
Potency means the concentration at half of the fitted maximal effect.

One assay can be described thus: qHTS RealTime-Glo MT Cell Viability Assay in HEK293 cells - 40 hour (AID 1224874). Further: nearly all actives have a fitted effect of over 50% in size. As to conditions: RealTime-Glo luminescence; max response: active compounds read low. A digest of the protocol:
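Viable HEK293 cells reduce a cell-permeant prosubstrate; the product diffuses out and is consumed by NanoLuc in the medium to give light. Compounds went in after a 5 h incubation and plates were read over the treatment course.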
For the compound `O.O.O.O.O.O.O.O=S(=O)([O-])[O-].[Co+2]`, the max response is 0.267% (inactive).
As to `O=[N+]([O-])C(Br)Br`, the Potency was 55 µM (active).
`CCCCCCC[CH2][Sn]([Cl])([Cl])[CH2]CCCCCCC`: the max response is -19.1% (inactive).
Turning to `Cc1c([N+](=O)[O-])cc2c(c1[N+](=O)[O-])C(C)(C)CC2(C)C`, the max response is -1.57% (inactive).
On to `COP(=S)(NC(C)C)Oc1ccc(C)cc1[N+](=O)[O-]` (centres undefined), for which the max response was -12.5% (inactive).
On to `CCCCCCCc1ccc(O)cc1`, for which the Potency is 21.9 µM (active).
On the same count and under the same terms, to `COC(=O)N(OC)c1ccccc1COc1ccn(-c2ccc(Cl)cc2)n1` belongs 13.8 µM (active).
As for `O=[N+]([O-])c1ccc(Cl)c(Cl)c1Cl`, the max response is -8.94% (inactive).
On the same count and under the same terms, to `CN1CCc2cc3c(cc2C1O)OCO3` (centres undefined) belongs 1.96% (inactive); to `ClC(Cl)C(Cl)(Cl)Cl`, 0.191% (inactive).

Another assay in a line: A CellTox Green Cytotoxicity Assay to monitor cytotoxicity in HEK293 cells - 24 hour (AID 1224875). Further: nearly all actives have a fitted effect of over 45% in size. As to conditions: CellTox Green fluorescence; series mostly up to 76.8 µM. In outline: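 Fluorescence intensity, read at 0, 8, 16, 24, 32 and 40 h of compound treatment, reflected dye binding to DNA of dead HEK293 cells; compounds (23 nL, DMSO) were added 5 h after plating cells with reagent.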
Regarding `CCC[CH2][Sn]([CH2]CCC)([O]C(C)=O)[O]C(C)=O`, the Potency is 1.24 µM (active).
In the case of `[F][Sn]([c]1ccccc1)([c]1ccccc1)[c]1ccccc1`, the Potency was 3.47 µM (active).
The same measure, in the same setting: the value for `CC(=O)[O-].CC(=O)[O-].O.O.[Zn+2]` was “inactive”.
On the same count and under the same terms, the value for `CO/N=C(\C(=O)OC)c1ccccc1CO/N=C(\C)c1cccc(C(F)(F)F)c1` was “inactive”; that for `CNC(=O)/C=C(\C)OP(=O)(OC)OC` was “inactive”; that for `Nc1nc(N)c(N)c(N)n1` was 49.2 µM (active).
Turning to `O.O.O.O=C([O-])[C@H]([O-])[C@@H]([O-])C(=O)[O-].O=C([O-])[C@H]([O-])[C@@H]([O-])C(=O)[O-].[K+].[K+].[Sb+3].[Sb+3]`, the Potency result was “inactive”.
The same measure, in the same setting: the value for `O=S(=O)(NS(=O)(=O)C(F)(F)F)C(F)(F)F` was “inactive”; that for `O=C(NC(=O)c1ccccc1Cl)Nc1ccc(OC(F)(F)F)cc1` was “inactive”; that for `CCC(C)Nc1c([N+](=O)[O-])cc(C(C)(C)C)cc1[N+](=O)[O-]` (centres undefined) was “inactive”.
In the case of `O=C(N[C@H]1N=C(c2ccccc2F)c2cccc3c2N(CC3)C1=O)c1cc2ccccc2[nH]1`, the Potency entry was “inactive”.
Same read-out and setting: the value for `c1ccc2nc(N3CCNCC3)ccc2c1` was “inactive”.
`C[C@H]1[C@H](c2ccc(Cl)cc2)SC(=O)N1C(=O)NC1CCCCC1`: the Potency result was “inactive”.
On the same count and under the same terms, to `CC(C)(C)c1ccc(OP(=O)(Oc2ccccc2)Oc2ccccc2)cc1` belongs “inactive”.
Turning to `Oc1cccc(Cl)c1Cl`, the Potency entry is “inactive”.
On the same count and under the same terms, the value for `Cc1c([N+](=O)[O-])c(C)c([N+](=O)[O-])c(C(C)(C)C)c1[N+](=O)[O-]` was “inactive”; that for `CCOC(=O)Cc1ccccc1` was “inactive”; that for `CCC(C)c1cccc(C(C)CC)c1O` (centres undefined) was 38.9 µM (active).
The same measure, in the same setting: the value for `Nc1ccc(N=Nc2ccccc2)cc1` was “inactive”.
Same read-out and setting: to `Oc1ccc2[nH]cc(CCCCN3CC=C(c4ccccc4)CC3)c2c1` belongs “inactive”; to `CC1CN1` (centres undefined), “inactive”.
With `CC(=O)[O][Sn]([c]1ccccc1)([c]1ccccc1)[c]1ccccc1`, the Potency was 0.245 µM (active).
On the same count and under the same terms, to `O.O.O.O.O.O.O.O=S(=O)([O-])[O-].[Co+2]` belongs “inactive”.
The same measure, in the same setting: to `CC(C)N(C(=O)CCl)c1ccccc1` belongs “inactive”.
Take `CCCCCCC[CH2][Sn]([Cl])([Cl])[CH2]CCCCCCC`: the Potency result is “inactive”.
Same read-out and setting: to `S=C=NCCc1ccccc1` belongs 43.7 µM (active); to `Cc1c([N+](=O)[O-])cc2c(c1[N+](=O)[O-])C(C)(C)CC2(C)C`, “inactive”.
Same read-out and setting: to `COP(=S)(NC(C)C)Oc1ccc(C)cc1[N+](=O)[O-]` (centres undefined) belongs “inactive”; to `CCCCCCCc1ccc(O)cc1`, 43.6 µM (active).
On the same count and under the same terms, the value for `COC(=O)N(OC)c1ccccc1COc1ccn(-c2ccc(Cl)cc2)n1` was “inactive”.
For the compound `O=[N+]([O-])c1ccc(Cl)c(Cl)c1Cl`, the Potency is 24.2 µM (active).
Same read-out and setting: the value for `CO/N=C(/C1=NOCCO1)c1ccccc1Oc1ncnc(Oc2ccccc2Cl)c1F` was “inactive”; that for `CN1CCc2cc3c(cc2C1O)OCO3` (centres undefined) was “inactive”; that for `ClC(Cl)C(Cl)(Cl)Cl` was “inactive”.

Another assay in a line: A CellTox Green Cytotoxicity Assay to monitor cytotoxicity in HepG2 cells - 16 hour (AID 1224876). Further: nearly all actives have a fitted effect of over 45% in size. As to conditions: CellTox Green fluorescence; series mostly up to 76.8 µM. In outline: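 Using 1536-well format, dye-containing HepG2 suspension was seeded, allowed 5 h at 37 C/5% CO2, dosed by pintool with compounds, positive and negative controls, and imaged for fluorescence across 40 h.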
Turning to `CCC[CH2][Sn]([CH2]CCC)([O]C(C)=O)[O]C(C)=O`, the Potency was 1.24 µM (active).
Take `[F][Sn]([c]1ccccc1)([c]1ccccc1)[c]1ccccc1`: the Potency is 1.74 µM (active).
On the same count and under the same terms, to `CC(=O)[O-].CC(=O)[O-].O.O.[Zn+2]` belongs “inactive”; to `CO/N=C(\C(=O)OC)c1ccccc1CO/N=C(\C)c1cccc(C(F)(F)F)c1`, “inactive”; to `CNC(=O)/C=C(\C)OP(=O)(OC)OC`, “inactive”.
The same measure, in the same setting: the value for `Nc1nc(N)c(N)c(N)n1` was 55.2 µM (active); that for `Nc1ccccc1-c1ccccc1` was “inactive”; that for `O.O.O.O=C([O-])[C@H]([O-])[C@@H]([O-])C(=O)[O-].O=C([O-])[C@H]([O-])[C@@H]([O-])C(=O)[O-].[K+].[K+].[Sb+3].[Sb+3]` was “inactive”.
Take `O=C(NC(=O)c1ccccc1Cl)Nc1ccc(OC(F)(F)F)cc1`: the Potency entry was “inactive”.
With `CCC(C)Nc1c([N+](=O)[O-])cc(C(C)(C)C)cc1[N+](=O)[O-]` (centres undefined), the Potency result was “inactive”.
The same measure, in the same setting: to `c1ccc2nc(N3CCNCC3)ccc2c1` belongs “inactive”; to `C[C@H]1[C@H](c2ccc(Cl)cc2)SC(=O)N1C(=O)NC1CCCCC1`, “inactive”.
Same read-out and setting: the value for `CC(C)(C)c1ccc(OP(=O)(Oc2ccccc2)Oc2ccccc2)cc1` was “inactive”.
On the same count and under the same terms, to `Clc1ccc(C(c2ccc(Cl)cc2)C(Cl)Cl)cc1` belongs “inactive”; to `Oc1cccc(Cl)c1Cl`, “inactive”.
`Cc1c([N+](=O)[O-])c(C)c([N+](=O)[O-])c(C(C)(C)C)c1[N+](=O)[O-]`: the Potency result was “inactive”.
Still for that read-out and setting: the value for `CCOC(=O)Cc1ccccc1` was “inactive”; that for `CCC(OC(C)=O)C(CC(C)NC)(c1ccccc1)c1ccccc1` (centres undefined) was 62.2 µM (active); that for `CCC(C)c1cccc(C(C)CC)c1O` (centres undefined) was 17.4 µM (active).
Same read-out and setting: the value for `Nc1ccc(N=Nc2ccccc2)cc1` was “inactive”; that for `Oc1ccc2[nH]cc(CCCCN3CC=C(c4ccccc4)CC3)c2c1` was “inactive”.
Still for that read-out and setting: the value for `CC1CN1` (centres undefined) was “inactive”; that for `C[C@]12CC[C@H]3[C@@H](CCC4=CC(=O)CC[C@@H]43)[C@@H]1CC[C@@H]2OC(=O)CCc1ccco1` was “inactive”; that for `O.O.O.O.O.O.O.O=S(=O)([O-])[O-].[Co+2]` was “inactive”.
On to `CC(C)N(C(=O)CCl)c1ccccc1`, for which the Potency result is “inactive”.
As to `O=[N+]([O-])C(Br)Br`, the Potency entry is “inactive”.
The same measure, in the same setting: the value for `CCCCCCC[CH2][Sn]([Cl])([Cl])[CH2]CCCCCCC` was “inactive”; that for `Cc1c([N+](=O)[O-])cc2c(c1[N+](=O)[O-])C(C)(C)CC2(C)C` was “inactive”.
As for `COP(=S)(NC(C)C)Oc1ccc(C)cc1[N+](=O)[O-]` (centres undefined), the Potency entry was “inactive”.
Same read-out and setting: the value for `CCCCCCCc1ccc(O)cc1` was 21.9 µM (active).
Consider `COC(=O)N(OC)c1ccccc1COc1ccn(-c2ccc(Cl)cc2)n1`, for which the Potency entry is “inactive”.
For the compound `O=[N+]([O-])c1ccc(Cl)c(Cl)c1Cl`, the Potency result was “inactive”.
The same measure, in the same setting: to `CO/N=C(/C1=NOCCO1)c1ccccc1Oc1ncnc(Oc2ccccc2Cl)c1F` belongs “inactive”; to `CN1CCc2cc3c(cc2C1O)OCO3` (centres undefined), “inactive”.
Regarding `ClC(Cl)C(Cl)(Cl)Cl`, the Potency result is “inactive”.

Values taken from PubChem BioAssay (Tox21).
